Test results published in PubChem BioAssay (NCATS).
Inconclusive results are not listed. Calls of active or inactive are those of the source. Calls come from the whole dose curve; as a rule, active = well fitted curve in the direction sought with a large enough effect; inconclusive = small, poorly fitted or top-dose-only effect, or another doubt; inactive = no such curve, though single readings can be large; an effect the other way counts as inactive or inconclusive.

Assays:
[1] = qHTS Screen of the MIPE 4.0 Collection Against Ewings Sarcoma (RDES) (AID 1259252); note: nearly all actives have a fitted effect of over 35% in size
Method in brief: (§1)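 Here, cells in 5% FBS RPMI were exposed for two days (48 h) to compound dilutions added four hours after plating. ATP-based CellTiter-Glo luminescence measured viability, normalized to vehicle and no-cell blanks.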

[2] = qHTS Screen of the MIPE 4.0 Collection Against Ewings Sarcoma (EW8) (AID 1259255); note: nearly all actives have a fitted effect of over 35% in size
Method in brief: as §1

[3] = qHTS Screen of the MIPE 4.0 Collection Against Ewings Sarcoma (TC32) (AID 1259256); note: nearly all actives have a fitted effect of over 45% in size
Method in brief: as §1

[4] = qHTS assay to identify small molecule inhibitors of chordoma cells - UCH-1 (AID 1259355); note: nearly all actives have a fitted effect of over 55% in size; for Potency: series mostly up to about 46 µM
Method in brief: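 Luminescent ATP read-out (CellTiter-Glo, 30min at room temperature) measured viability of UCH-1 cells exposed for 48hr to test drugs at 15 concentrations, co-dosed with a five-agent combination of auranofin, camptothecin, doxorubicin, rubitecan and topotecan.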

[5] = qHTS assay to identify small molecule inhibitors of chordoma cells - UCH-2 (AID 1259356)
[6] = Identifying Small Molecule Inhibitors of Pancreatic Cancer Stem Cells (SN12C, Adherent) (AID 1259358);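 note: cell survival measured after 48 h of compound exposure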
Method in brief: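 Luminescent ATP readout (CellTiter-Glo) quantifies surviving cells after a 48 h drug incubation. Normalization uses DMSO wells as no inhibition and media-only wells as full inhibition; bortezomib served as positive control.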

[7] = Identifying Small Molecule Inhibitors of Pancreatic Cancer Stem Cells (Panc1, Spheroid) (AID 1259359); settings: Panc1 spheroid cancer stem cell viability;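 note: compound exposure lasted 48 h before reading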
Method in brief: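 Cytotoxicity read by CellTiter-Glo luminescence after 48 h compound exposure at 37C; percent activity scaled between DMSO-treated cells and cell-free wells. Spheroid formats used cells pre-formed 14 days in stem cell media on hydrogel.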

Measured: Potency
Potency is the fitted concentration of half-maximal effect.

CCn1cc(C(=O)O)c(=O)c2cc(F)c(N3CCN(C)CC3)cc21
not listed: [6] | [7]
inactive: all other assays above

O=S(=O)(c1cccc2cnccc12)N1CCCNCC1
inactive: [2] | [3] | [4] | [5]
active: [1] 26.4 µM

Cc1nnc(NS(=O)(=O)c2ccc(N)cc2)s1
active: [1] 14.8 µM | [2] 13.2 µM
inactive: [4] | [5]

Cc1onc(-c2ccccc2Cl)c1C(=O)N[C@@H]1C(=O)N2[C@@H]1SC(C)(C)[C@@H]2C(=O)O
not listed: [6] | [7]
inactive: all other assays above

O=P(O)(O)C(O)(Cc1cccnc1)P(=O)(O)O
not listed: [6] | [7]
inactive: all other assays above

CCN(CC)CC#CCOC(=O)C(O)(c1ccccc1)C1CCCCC1 (centres undefined)
not listed: [6] | [7]
inactive: all other assays above

CCOCC(O)COc1ccc(NC(=O)CC[S+](C)C)cc1 (centres undefined)
not listed: [6] | [7]
inactive: all other assays above

CCCN[C@H]1CCc2nc(N)sc2C1
not listed: [6] | [7]
inactive: all other assays above

CCc1c2c(nc3ccc(OC(=O)N4CCC(N5CCCCC5)CC4)cc13)-c1cc3c(c(=O)n1C2)COC(=O)[C@]3(O)CC
active: [1] 0.332 µM | [2] 0.469 µM
inactive: [3] | [4] | [5]

CN(C)c1ccc(C(=C2C=CC(=[N+](C)C)C=C2)c2ccc(N(C)C)cc2)cc1
inactive: [3]
active: [1] 0.372 µM | [2] 0.418 µM | [4] 22.4 µM | [5] 7.3 µM

COc1ncnc(NS(=O)(=O)c2ccc(N)cc2)c1OC
not listed: [6] | [7]
inactive: all other assays above

CC(C)C1CCC(C(=O)N[C@H](Cc2ccccc2)C(=O)O)CC1 (some centres undefined)
not listed: [6] | [7]
inactive: all other assays above

COc1nc(N)nc2c1ncn2[C@@H]1O[C@H](CO)[C@@H](O)[C@@H]1O
inactive: [2] | [3] | [4] | [5]
active: [1] 20.9 µM

C#CCN[C@@H]1CCc2ccccc21
not listed: [6] | [7]
inactive: all other assays above

CC(=O)[C@H]1CC[C@H]2[C@@H]3CC=C4C[C@@H](O)CC[C@]4(C)[C@H]3CC[C@]12C
inactive: [1] | [2] | [3] | [5]

N[C@@H](Cc1ccc(O)c(O)c1)C(=O)O
inactive: [1] | [2] | [3] | [5]

CC(=O)CC(c1ccccc1)c1c(O)c2ccccc2oc1=O (centres undefined)
not listed: [6] | [7]
inactive: all other assays above

CO[C@@H]1[C@@H](OC(N)=O)[C@@H](O)[C@H](Oc2ccc3c(O)c(NC(=O)c4ccc(O)c(CC=C(C)C)c4)c(=O)oc3c2C)OC1(C)C
inactive: [4] | [5]
active: [1] 5.9 µM | [2] 2.09 µM | [3] 5.9 µM

NC(=O)N1c2ccccc2CC(=O)c2ccccc21
not listed: [6] | [7]
inactive: all other assays above

COc1cnc(NS(=O)(=O)c2ccc(N)cc2)nc1
not listed: [6] | [7]
inactive: all other assays above

CCCc1cc(C(N)=S)ccn1
not listed: [6] | [7]
inactive: all other assays above

CC1=NN(c2ccccc2)C(=O)C1
not listed: [6] | [7]
inactive: all other assays above

C1CCC(C(CC2CCCCN2)C2CCCCC2)CC1 (centres undefined)
active: [1] 23.5 µM | [2] 13.2 µM | [3] 16.6 µM | [4] 31.6 µM

CC(C)Cn1cnc2c(N)nc3ccccc3c21
inactive: [4] | [5]
active: [1] 16.6 µM | [2] 7.43 µM | [3] 18.7 µM

Nc1nc(=S)c2[nH]cnc2[nH]1
active: [1] 0.935 µM | [3] 0.526 µM

COc1cc(NS(=O)(=O)c2ccc(N)cc2)nc(OC)n1
not listed: [6] | [7]
inactive: all other assays above

CC(N)C12CC3CC(CC(C3)C1)C2 (centres undefined)
not listed: [6] | [7]
inactive: all other assays above

COc1cc([C@@H]2c3cc4c(cc3[C@H](O)[C@H]3COC(=O)[C@H]23)OCO4)cc(OC)c1OC
inactive: [1] | [2] | [5]
active: [4] 0.0079 µM | [6] 0.0187 µM | [7] 0.0021 µM
